About 83,000 compounds went through this panel and 20% of them were active in at least one assay; those are over-represented in the sample as a whole.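 Testing used 96-well plates and a 48-hour single-concentration exposure. Example: -40 means 40% of the starting cells died.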 Values without a mark were called inactive. Calls of active or inactive are those of the source. The calls were made as follows: active = growth percent below 10; inactive = the rest.

Test systems include NCI-H23 lung; NCI-H226 lung; NCI-H322M lung; HOP-62 NSCLC; NCI-H460 lung; HOP-92 NSCLC; A549/ATCC NSCLC; 786-0 renal; COLO 205 colon.
Holding throughout (assay): NCI-60 one-dose screen, 48 h (100 = growth as untreated, 0 = no growth, -100 = all killed)
Details in all cases: 10 µM unless noted

Regarding `COc1ccc(C2=NN(C=O)C(c3cccc(Nc4ccnc5cc(Cl)ccc45)c3)C2)cc1` (stereo unspecified), the growth in the assay on NCI-H23 lung was 23.5%; in the assay with NCI-H226 lung, 39.7%; in the assay with NCI-H322M lung it was 45.8%; in the assay with HOP-62 NSCLC, 13.2%; in the assay on NCI-H460 lung it was 14.3%; in the assay with HOP-92 NSCLC it was 36.9%. Also, the growth in the assay with A549/ATCC NSCLC is 30.2%; in the assay on 786-0 renal it was 28.5%; in the assay on COLO 205 colon it was 0.0234% (active).
Consider `COc1cc(C(=O)c2cc3c(cc2C)OCO3)cc(OC)c1OC`, for which the growth is 28% with NCI-H23 lung; 45.4% with NCI-H226 lung; 36% in the assay on NCI-H322M lung; 40.8% in the assay on HOP-62 NSCLC; 8.71% (active) in the assay with NCI-H460 lung; 37.4% in the assay on HOP-92 NSCLC. Further, the growth is 17.8% with A549/ATCC NSCLC, 51.3% in the assay on 786-0 renal and -49.9% (active) in the assay with COLO 205 colon.
`N#Cc1c(NC(=O)c2ccco2)[n+]([O-])c2ccccc2[n+]1[O-]`: the growth with NCI-H23 lung is 110%; in the assay on NCI-H226 lung it was 86.1%; in the assay with NCI-H322M lung, 103%; in the assay with HOP-62 NSCLC, 82.9%; with NCI-H460 lung it was 107%; in the assay with HOP-92 NSCLC, 164%. Moreover, the growth in the assay with A549/ATCC NSCLC was 99.7%; in the assay with 786-0 renal it was 99.2%; in the assay on COLO 205 colon, 105%.
For `O=C(NC1CCCCC1)c1ccc(Nc2ncnc3c2cnn3-c2ccccc2)cc1`, the growth in the assay on NCI-H23 lung is 72%; with NCI-H226 lung, 19.1%; with NCI-H322M lung it was 64%; in the assay with HOP-62 NSCLC, -66.5% (active); in the assay on NCI-H460 lung, 42.2%; with HOP-92 NSCLC it was 37.7%. Moreover, the growth in the assay on A549/ATCC NSCLC was 16.6%; with 786-0 renal it was 72.1%; in the assay with COLO 205 colon it was 65.4%.
For `CCCCCCCCN(CCO)CCCCCCCC`, the growth in the assay on NCI-H23 lung is 103%; in the assay with NCI-H226 lung, 92.8%; in the assay on NCI-H322M lung, 96.1%; in the assay with HOP-62 NSCLC it was 103%; in the assay with NCI-H460 lung, 106%; with HOP-92 NSCLC it was 97%. Moreover, the growth was 99.7% with A549/ATCC NSCLC, 101% in the assay with 786-0 renal and 107% in the assay on COLO 205 colon.
Consider `COc1ccc(-c2cc(-c3nnc(SCC(=O)Nc4ccc(C(C)=O)cc4)n3-c3ccccc3)c3ccccc3n2)cc1OC`, for which the growth was 96.2% in the assay with NCI-H23 lung; 105% in the assay on NCI-H226 lung; 102% with NCI-H322M lung; 84% with HOP-62 NSCLC; 103% in the assay with NCI-H460 lung; 104% in the assay on HOP-92 NSCLC. The growth in the assay with A549/ATCC NSCLC was 94.9%; in the assay on 786-0 renal, 97.1%; in the assay with COLO 205 colon it was 98.8%.
Regarding `Nc1nc(NC2CC2)c2ncn(C3C=CC(CO)C3)c2n1` (stereo unspecified), the growth in the assay on NCI-H23 lung is 107%; in the assay with NCI-H226 lung it was 91.4%; with NCI-H322M lung, 94%; in the assay on HOP-62 NSCLC, 104%; in the assay with NCI-H460 lung it was 118%; in the assay with HOP-92 NSCLC, 97%. Moreover, the growth in the assay with A549/ATCC NSCLC is 108%; with 786-0 renal, 107%; in the assay on COLO 205 colon it was 121%.
As to `N/C(=N\C(N)=N\c1nc2ccccc2s1)c1ccnc(Cl)c1`, the growth was 43.4% in the assay with NCI-H23 lung; 48.8% in the assay on NCI-H226 lung; 70.1% with NCI-H322M lung; 44.4% with HOP-62 NSCLC; 17.3% with NCI-H460 lung; 73.9% in the assay with HOP-92 NSCLC. Further, the growth in the assay with A549/ATCC NSCLC is 47.4%; with 786-0 renal, 41.1%; in the assay on COLO 205 colon, 18.1%.
With `CCN(CC)c1ccc(C(=C2C=CC(=[N+](CC)Cc3cccc(S(=O)(=O)O)c3)C=C2)c2ccc(N(CC)Cc3cccc(S(=O)(=O)O)c3)cc2)cc1`, the growth with NCI-H23 lung is 45.2%; in the assay with NCI-H226 lung it was 71.3%; in the assay on NCI-H322M lung, 58.3%; in the assay with HOP-62 NSCLC, 1.01% (active); in the assay on NCI-H460 lung, 49.1%; with HOP-92 NSCLC, 66.3%. The results for the growth in the assay with A549/ATCC NSCLC, with 786-0 renal and in the assay with COLO 205 colon were -4.01% (active), 55.9% and 14%, respectively.
For `CCSCC1CC(O)(c2ccccc2)C(c2ccccc2)C(c2ccc(Cl)cc2)O1` (stereo unspecified), the growth in the assay with NCI-H23 lung is 14.7%; in the assay on NCI-H226 lung it was -1.26% (active); in the assay with NCI-H322M lung, 18%; in the assay on HOP-62 NSCLC, 16.4%; with NCI-H460 lung, -45.8% (active); in the assay on HOP-92 NSCLC it was -3.51% (active). Besides, the growth was -23.1% (active) in the assay on A549/ATCC NSCLC, 3.26% (active) in the assay on 786-0 renal and -100% (active) with COLO 205 colon.
Take `COC(=O)N/N=C/c1coc2ccc(Cl)cc2c1=O`: the growth in the assay on NCI-H23 lung is 99.4%; in the assay on NCI-H226 lung, 84.7%; with NCI-H322M lung, 99.2%; with HOP-62 NSCLC, 74.7%; with NCI-H460 lung it was 102%; with HOP-92 NSCLC, 1.24% (active). Further, the growth was 103% with A549/ATCC NSCLC, 104% in the assay with 786-0 renal and 91.4% in the assay on COLO 205 colon.
As for `COc1cc(/C=C\C(C)=N\Nc2ccccc2)ccc1O`, the growth in the assay with NCI-H23 lung was 91.2%; with NCI-H226 lung, 109%; with NCI-H322M lung it was 128%; in the assay on HOP-62 NSCLC it was 67.5%; in the assay on NCI-H460 lung, 111%; in the assay with HOP-92 NSCLC it was 100%. Besides, the growth in the assay with A549/ATCC NSCLC was 80.7%; in the assay with 786-0 renal, 97.4%; in the assay on COLO 205 colon, 111%.
Consider `NC(=N\N=C/Cc1ccccc1)/C(N)=N\N=C\Cc1ccccc1`, for which the growth in the assay on NCI-H23 lung is 104%; with NCI-H226 lung, 104%; in the assay with NCI-H322M lung, 117%; with HOP-62 NSCLC, 113%; in the assay on NCI-H460 lung, 112%; in the assay on HOP-92 NSCLC, 109%. Besides, the growth is 101% with A549/ATCC NSCLC, 112% in the assay with 786-0 renal and 117% in the assay on COLO 205 colon.
Consider `CC(C)OP(=O)(OC(C)C)c1ncc(-c2ccc(C(F)(F)F)cc2)c(NC2CCCCCC2)n1`, for which the growth in the assay with NCI-H23 lung is -47.6% [33.3 µM] (active); with NCI-H226 lung, -50.3% [33.3 µM] (active); with NCI-H322M lung, -70% [33.3 µM] (active); with HOP-62 NSCLC, -27.1% [33.3 µM] (active); in the assay with NCI-H460 lung it was -64.5% [33.3 µM] (active); with HOP-92 NSCLC, -93.7% [33.3 µM] (active). In addition, the growth in the assay with A549/ATCC NSCLC was -33.6% [33.3 µM] (active); with 786-0 renal it was -67.6% [33.3 µM] (active); in the assay with COLO 205 colon it was -78% [33.3 µM] (active).
As for `CC(=O)Nc1c(Cl)cc2c(c1Cl)Cc1ccccc1-2`, the growth in the assay on NCI-H23 lung is 91.5%; in the assay on NCI-H226 lung, 90.7%; with NCI-H322M lung, 106%; in the assay with HOP-62 NSCLC it was 107%; with NCI-H460 lung, 104%; in the assay on HOP-92 NSCLC, 87.7%. Moreover, the growth in the assay on A549/ATCC NSCLC was 92.1%; with 786-0 renal it was 108%; in the assay on COLO 205 colon, 112%.
For `C[C@@H]1C[C@@H]([C@@H](CC2CC(=O)NC(=O)C2)OC(=O)CC(=O)c2ccccc2)C(=O)[C@@H](C)C1`, the growth is 13.9% in the assay with NCI-H23 lung; 4.07% (active) in the assay on NCI-H226 lung; -19.5% (active) in the assay on NCI-H322M lung; 13.5% in the assay with HOP-62 NSCLC; 12.1% in the assay on NCI-H460 lung; 9.2% (active) in the assay with HOP-92 NSCLC. Also, the growth with A549/ATCC NSCLC was 1.76% (active); in the assay on 786-0 renal, 1.2% (active); in the assay on COLO 205 colon, 10.2%.
In the case of `Cc1ccc2nc3c(n2c1)C(=O)C(=O)c1ccccc1-3`, the growth in the assay with NCI-H23 lung is -12.4% (active); in the assay with NCI-H226 lung, -44.1% (active); with NCI-H322M lung, -80.7% (active); with HOP-62 NSCLC, -74.9% (active); in the assay on NCI-H460 lung, -71.1% (active); with HOP-92 NSCLC it was -77.2% (active). The growth in the assay on A549/ATCC NSCLC was -77.3% (active); with 786-0 renal it was -81% (active); in the assay on COLO 205 colon it was -69.2% (active).
As for `NS(=O)(=O)c1ccc(-n2ncc3c(N/N=C/c4ccccc4)ncnc32)cc1`, the growth in the assay on NCI-H23 lung was 80.6%; in the assay with NCI-H226 lung, 107%; with NCI-H322M lung, 94.6%; in the assay on HOP-62 NSCLC it was 104%; in the assay on NCI-H460 lung, 66.4%; in the assay with HOP-92 NSCLC it was 87.6%. The growth in the assay on A549/ATCC NSCLC was 52%; in the assay with 786-0 renal, 93.2%; with COLO 205 colon, 97.5%.
As for `CC(=O)[C@H]1CC[C@H]2[C@@H]3C[C@H](C)C4=CC(=O)CC[C@]4(C)[C@H]3C(=O)C[C@]12C`, the growth in the assay with NCI-H23 lung was 102%; in the assay on NCI-H226 lung it was 104%; in the assay with NCI-H322M lung, 117%; in the assay on HOP-62 NSCLC, 99.1%; with NCI-H460 lung, 107%; with HOP-92 NSCLC it was 85.3%. For the same molecule, the growth in the assay with A549/ATCC NSCLC is 98.7%; with 786-0 renal, 112%; in the assay on COLO 205 colon, 94.3%.

The values are drawn from PubChem BioAssay (NCI).
